Laboratory results published in the supplement of paper PMC10681739.

Tests used:
[1] = target: T1, ETS1 (UniProt P14921); experiment: ETS1 binding intensity (PBM fluorescence), ETS1 alone (arbitrary fluorescence units); higher = stronger binding; conditions: ETS1 concentration 1 nM; RUNX1 concentration 0 nM
T1 sequence: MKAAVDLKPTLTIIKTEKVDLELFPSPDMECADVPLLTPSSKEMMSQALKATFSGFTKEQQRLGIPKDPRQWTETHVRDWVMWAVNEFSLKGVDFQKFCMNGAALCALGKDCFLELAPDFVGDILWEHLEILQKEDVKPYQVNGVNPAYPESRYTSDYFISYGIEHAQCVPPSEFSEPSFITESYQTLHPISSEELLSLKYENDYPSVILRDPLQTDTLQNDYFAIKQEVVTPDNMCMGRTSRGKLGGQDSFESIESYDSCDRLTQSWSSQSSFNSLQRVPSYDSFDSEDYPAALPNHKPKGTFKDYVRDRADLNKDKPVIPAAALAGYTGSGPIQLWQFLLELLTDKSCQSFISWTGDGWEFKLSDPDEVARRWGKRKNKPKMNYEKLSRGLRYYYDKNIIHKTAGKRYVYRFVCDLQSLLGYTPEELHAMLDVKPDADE

[2] = target: RUNX1 (UniProt Q01196); experiment: RUNX1 binding intensity (PBM fluorescence), RUNX1 alone (arbitrary fluorescence units); higher = stronger binding; conditions: RUNX1 concentration 2 nM; ETS1 concentration 0 nM
Procedure: (§1)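 Cooperative gcPBM on 36-bp genomic probes with neighbouring ETS1 and RUNX1 sites. Recombinant human RUNX1 (2 nM) was incubated alone or with ETS1 (25 nM) and detected with anti-RUNX1 antibody plus Alexa488 secondary. Values are medians over 4 replicate spots; the RUNX1+ETS1 data were normalised to the RUNX1-only data. The probes sit in constant array flanks that are not printed.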

[3] = target: T1, ETS1; experiment: ETS1 binding intensity (PBM fluorescence) in presence of RUNX1, normalised to ETS1-only experiment (arbitrary fluorescence units); higher = stronger binding; conditions: ETS1 concentration 1 nM; RUNX1 concentration 25 nM
[4] = target: RUNX1 (UniProt Q01196); experiment: RUNX1 binding intensity (PBM fluorescence) in presence of ETS1, normalised to RUNX1-only experiment (arbitrary fluorescence units); higher = stronger binding; conditions: RUNX1 concentration 2 nM; ETS1 concentration 25 nM
Procedure: as §1
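Wherever RUNX1 binding intensity (PBM fluorescence) in presence of ETS1, normalised to RUNX1-only experiment is given: Full-length recombinant human ETS1 or RUNX1 bound to double-stranded 36-bp genomic probes on microarrays, detected by protein-specific primary antibody and Alexa488 secondary, spot fluorescence as median of four replicate spots.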
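Wherever RUNX1 binding intensity (PBM fluorescence), RUNX1 alone is given: Full-length recombinant human RUNX1 bound to double-stranded 36-bp genomic probes on a high-density microarray, scored as Alexa488 fluorescence per spot via anti-RUNX1 antibody, median of four replicate spots.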

RUNX1, sequence (Q01196 whole entry): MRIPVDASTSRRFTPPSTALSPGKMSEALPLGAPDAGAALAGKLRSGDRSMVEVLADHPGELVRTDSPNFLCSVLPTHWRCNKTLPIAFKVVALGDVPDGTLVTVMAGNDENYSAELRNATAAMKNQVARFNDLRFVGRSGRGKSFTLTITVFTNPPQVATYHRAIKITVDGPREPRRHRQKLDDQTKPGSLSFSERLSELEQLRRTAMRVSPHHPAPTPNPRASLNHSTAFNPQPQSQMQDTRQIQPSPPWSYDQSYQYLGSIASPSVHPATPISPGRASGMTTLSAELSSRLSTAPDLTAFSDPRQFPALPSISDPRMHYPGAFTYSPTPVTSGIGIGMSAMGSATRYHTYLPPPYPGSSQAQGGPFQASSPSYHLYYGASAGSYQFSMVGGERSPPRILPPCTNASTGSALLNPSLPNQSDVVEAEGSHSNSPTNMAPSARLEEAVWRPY

Row | Sequence | ETS1 binding intensity [1] | RUNX1 binding intensity [2] | ETS1 binding intensity [3] | RUNX1 binding intensity [4]
1 | TGCAGCTATGGCCGGAAGCCTGTGGGTGTGGGAGGA | 4180 | 726 | 4580 | 906
2 | TAAGGATGTGTGGCTTCCAGATCAAAAACCGCAAAA | 516 | 7590 | 3920 | 10600
3 | AGCAACAGGAAAGAACAGCCTGACCACAGCAGCCAC | 393 | 948 | 727 | 1050
4 | AGGTGTACTTTCCGGGTGCAGACCGCGAATGGATCG | 383 | 743 | 534 | 1120
5 | AGAAGGCGCCGGAAGTGGTCCCGCAGAGGCGGGGTG | 8990 | 725 | 14100 | 2500
6 | TGACTTCCGGTCCGTAGTGGGGCCTGCGGTGGGAGT | 3690 | 801 | 10700 | 3180
7 | CCAGAGCACATCCTACACGCACCACAACCTGAAAAC | 453 | 1250 | 396 | 1470
8 | CTTCAGCCGCCACTTCCCCGCCCCCGCAGCCCGACA | 936 | 1290 | 925 | 1290
9 | CCACTGCTTCCGCCTTCTCTGCTGGCTGCGGGGAGC | 545 | 904 | 516 | 2210
10 | ATGGTGTAGAGAGGATGTGGGCTTTAAGGTCAGAGA | 1140 | 706 | 1690 | 1000
11 | GAGCCTGTTGCTTCCGGTTCAGAGCCCACATGCTGG | 3070 | 736 | 3370 | 1940
12 | CGTGTGGGAGGCCGGAAGTTGCGGCTTCATTACTCG | 20400 | 845 | 51000 | 2710
13 | AACATCCTGTGTAAAGAGAATTGAATGTGGTTTTCT | 559 | 821 | 1360 | 2600
14 | CAGCAGAGGCGCGGATGTGGTTAAACGAGTGCCGTC | 775 | 876 | 6770 | 3670
15 | ATACAGACACAGGAAGTTGTGGGGAGTGCAAAAGCC | 5090 | 798 | 5680 | 1530
16 | CTCTTCCGCTCAGTCATCCTCAGAGGTGGTAAGACT | 496 | 1080 | 387 | 2080
17 | CGCCCACCACTTCCTGCTGGCGGTCGGCAAGCGTTG | 1430 | 1020 | 2240 | 8670
18 | GGAGCAAGGATGACAGGATGTGGCTTAGGGGGAGGC | 5020 | 708 | 7820 | 1000
19 | TAAGTGCAGGAAACGGCTGTGTGGGTGTCAGTGATT | 1350 | 689 | 1310 | 906
20 | GAAAACTAAGCAGGATGTGGTCTCGGCTGGAGCCTG | 2730 | 657 | 5380 | 2020
21 | AGAACCACTTCCTCTCAGTAAACCACAGAGACTGTA | 592 | 1790 | 1310 | 5880

Row | Sequence | ETS1 binding intensity [1] | RUNX1 binding intensity [2] | ETS1 binding intensity [3] | RUNX1 binding intensity [4]
22 | GAGACACTCTGCTTCCTGCGGTGGAAGATTCAGTAT | 473 | 873 | 482 | 1080
23 | GGCTGTGCTTCAGGATGTGGTAATGCTTGGGAGGCG | 990 | 780 | 4180 | 1360
24 | GTTTGAAGGGAAGTGGGTGTTGACCTGCGGGCAACT | 483 | 806 | 948 | 969
25 | CTCACCCCTGGAGGATGTGGGTTTCCAGGCTGACAG | 836 | 849 | 2130 | 1190
26 | CTGTCCGCTACATCCGGGACCTGCGGGACCGCCGAT | 1770 | 823 | 2430 | 2300
27 | AAAGCAAAGTCAAGAGGATGTGGTGACCAATTCTGC | 1320 | 685 | 2860 | 855
28 | AGCTAGACTACAGGAGGAAACCACAGCCTAAACCAG | 541 | 1250 | 1030 | 1410
29 | GATACCTAGAAGCCAGGAAACCGCGAGCTGCAGTCC | 1080 | 1190 | 2130 | 1380
30 | GACAGAGGAAACTAGGTGTGACAACCACAAACAGCT | 432 | 882 | 651 | 785
31 | ACACTGAGCTGAACGGAAATGTGGTTCTCACCTCAT | 2670 | 774 | 3100 | 1140
32 | TGCAGCCTATTTCCTCTAACCCGCAGATCCACTATG | 536 | 1470 | 728 | 2250
33 | CTCCTCCCCCACTTCCTATTTTTACCGCAGTTGCAC | 752 | 4960 | 1340 | 7610
34 | TCCTTAATGGTTCCGGCGGCAGGGACCGCAGCGACG | 460 | 824 | 526 | 914
35 | TGAGAGTAAAAAGGATGTGGTTTCCTTTCATTTTTT | 1580 | 927 | 6790 | 2430
36 | GAAGTGAGGTCAGGATGTGGTGGGTGACCCCTGAAA | 911 | 768 | 1340 | 1090
37 | GAGACAGGAAATGTAGACTTGAGTCCTGTGGTAAAC | 1910 | 739 | 6740 | 1260
38 | CTTTTCCATGCAGGAAGTGGTTTTTAGAGTGTAGAG | 7750 | 896 | 20100 | 2920
39 | TGTCAGCTGCGTTTCCGCGGTCGCGGGTGAGTGTGC | 418 | 752 | 588 | 1360
40 | AGCGCTTCCTGGCTCCGGCCCCGCCCCTGCGGTCGG | 484 | 942 | 1110 | 1880
41 | CCCGACTTCCGCCGCTGGTGGCCACCCGCAGGTAGT | 732 | 789 | 1050 | 2050
42 | TCCAGGATGTGGGATGCCGTGCTGTACCGCATGTCA | 498 | 652 | 1030 | 1160

Row | Sequence | ETS1 binding intensity [1] | RUNX1 binding intensity [2] | ETS1 binding intensity [3] | RUNX1 binding intensity [4]
43 | AAGGCGGTACTTCCTCCAGCATTTGCCGCAAGTTAT | 417 | 768 | 535 | 1250
44 | CCGCTGACATCCGCTTGGCCTGCGGCTTCTTTCTGT | 715 | 1080 | 1030 | 2740
45 | GTTGTCTTCTTCCTGAGTAAACCGCAGTGCAGAGAA | 456 | 5250 | 1120 | 6380
46 | GGAATTTCTTTTTCCGGTCCCGCAGGGTCAGCTGAG | 1240 | 735 | 1520 | 1750
47 | CAGGTGTTCAGGAAACAAAACCACAGACTTTTTCAC | 562 | 4690 | 2370 | 6800
48 | TGCCTCCTCGTCACAGGATGTGGTCGCTGCACCCTG | 5200 | 788 | 16000 | 1700
49 | CTCATCAGTCATCCGGCTGGACCGCAGGAGCTCTCC | 403 | 933 | 500 | 1570
50 | AGGCCGCTTCCTCCCACATGAAACCGCAGGCTTCGG | 374 | 3590 | 1590 | 10900
51 | AAAAGGCACCAGGAAATGACAGCACCGCAGCACGCC | 1290 | 717 | 2020 | 871
52 | TGGAGTGGAGGAAGTGGTGTTACCACAGCTCAGAGG | 1050 | 726 | 2680 | 1230
53 | GGGCGCGACTTCCGGGGCGGCGGTTGCATCAGATTC | 1580 | 774 | 1780 | 2100
54 | ACTGGCTTCACTTCCTCCGCGGTTCCTCGGAGCCGC | 497 | 917 | 514 | 1730
55 | CTGCTGCTTTTAGGATGTGGTTTTATTATTGTCGGG | 670 | 1020 | 4960 | 1340
56 | GGGGTCAGGAAATGGGTGTGCCGCGGGTAAGGCGCT | 949 | 733 | 921 | 984
57 | GTGGCGAAAGTGCGGATGCGAAACCGCTGGCTCGGC | 587 | 782 | 1060 | 881
58 | GCCCCAGCGTTTCCTCTTACCCACAATGCCCCGCCC | 794 | 1510 | 869 | 2330
59 | CAGAAAGAGGAAATGATGCGAGTCCACACCGCAGGC | 788 | 703 | 2610 | 1170
60 | TGGCAGCCACATCCTGCCTGTGGCTAGGTCAACCCA | 1220 | 794 | 1290 | 3730
61 | GTGCCTCACCGCTTCCGGCGCTGCGGGATGACGTCA | 2390 | 786 | 4720 | 7320
62 | TGCGCCGCTTCCGCTGCCCGAGGAAGAGCCGCAGTC | 1090 | 802 | 1230 | 1870
63 | CTTTGTTGAAAAGGATGTGGTCATCTGATCTTGCTG | 1070 | 864 | 3320 | 2000

Row | Sequence | ETS1 binding intensity [1] | RUNX1 binding intensity [2] | ETS1 binding intensity [3] | RUNX1 binding intensity [4]
64 | GTTATTCTCCCCTTCCTGTGGTGTGTTTTGATGGTA | 702 | 1120 | 626 | 1590
65 | CTGAGACCTCGGGCAGGATGTGGCTTCCCCAGAGTT | 4700 | 684 | 7460 | 1180
66 | GCGACCCGACCCGGCGGAAACCACCTCGACAGCCTC | 915 | 953 | 1000 | 941
67 | CTCGTGCGTCACTTCCGCCCCGCAGACCCGCCCACT | 2410 | 1050 | 2940 | 2420
68 | GCCCAGGAAGTGGGTACAAAATGAGCCACAAGACCT | 616 | 768 | 839 | 1610
69 | ACAGAGCAGGAAGCAGCCCTCACCACAGATGAAGCA | 686 | 760 | 1210 | 1360
70 | CACTGATTAAGAGGAAGTGTGTGTGGTTATTACCGT | 1980 | 804 | 8330 | 1170
71 | CAACTTCCGGGGCCGGTTGCCTGGCAACCGCAGGAG | 812 | 965 | 3940 | 3790
72 | ACCGGCCGAGCCAACTTCCGGCCGCAGAGGCTGCCG | 5830 | 756 | 7630 | 1840
73 | TCAGAGACTTCCGCTCAGCAGCAGCTGCGGCCAGGC | 966 | 671 | 1330 | 1850
74 | TGGTTTCCGGGCTGGGGTTAGAATAGGCCACAAGGT | 494 | 787 | 536 | 1740
75 | GGCCGACGGGAAGTGTAGTCCGGCCTGCGGTCCGGG | 801 | 704 | 1910 | 1050
76 | CCAAAAACCCCAGGAGGATGTGGTGAGGAGGGAAGG | 1110 | 831 | 2590 | 1040
77 | TGGCGGGAGAACTTCCCCCTGTGCGGTCGCGACGTG | 444 | 738 | 533 | 943
78 | GGGCGGGTCAGCGGAAGTGAGGGCGGTTGAGGCTGG | 4740 | 742 | 4550 | 1320
79 | GCTTCTTCAGCCACATCCTGACCACAGCCCAGATTC | 496 | 2350 | 1270 | 5070
80 | GGACTCTGGCAGGAAGCTGTTTGTGGTTGTCACACC | 3140 | 796 | 11000 | 1150
81 | GTGGTCTCTCCCGGAAAAACCACTTCCACCGAGAAC | 932 | 861 | 1440 | 1270
